Compound activity (PubChem)
PLK1 PBD inh: PLK1 (human) polo-box domain binding inhibition | Plk1 PBD binding of FITC phosphopeptide, fluorescence polarization | Potency, µM, for inactives: max response, negative = inhibition, hits mostly inhibitors | 360,000 compounds, 2.8% hits; also: series mostly up to about 57 µM; nearly all actives have a fitted effect of over 65% in size
TDP1 cell noCPT: qHTS for Inhibitors of human tyrosyl-DNA phosphodiesterase 1 (TDP1): qHTS in cells in absence of CPT; DT40 Tdp1-/- hTDP1 cells, no CPT, ATP luminescence, 48 h; Potency, µM (highest dose often 46.2 µM), inactives show top-dose activity change, negative = growth inhibition, hits mostly inhibitors; 420,000 compounds, 15% hits; also: nearly all actives have a fitted effect of over 55% in size
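No-CPT arm: Tdp1-/-;hTDP1 DT40 cells (400/well) plus compounds, incubated ≥48 hr at 37 °C. Readout CellTiter-Glo luminescence.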
DT40 TDP1 CPT: growth inhibition of DT40 Tdp1-/-;hTDP1 cells with camptothecin (screen for TDP1 inhibitors). AID 686979. chicken DT40 Tdp1-/-;hTDP1 cells + 20 nM CPT, ATP luminescence, 48 h. Potency, µM (highest dose often 46.2 µM), inactives show top-dose activity change, negative = growth inhibition, hits mostly inhibitors. 420,000 compounds, 12% hits; also: nearly all actives have a fitted effect of over 55% in size
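Chicken DT40 Tdp1-/- cells stably complemented with human TDP1 were seeded at 400 cells/well in medium containing 20 nM camptothecin, exposed to pin-transferred compounds, and grown at 37 °C for at least 48 hr. Viability was read as ATP luminescence.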
VDR inh: inhibitors of human vitamin D receptor | P11473 | VDR-SRC2-3 peptide fluorescence polarization, 2 h | Potency, µM, inactives show max response, negative = inhibition, most hits filed as inhibitors | 400,000 compounds, 0.93% hits | AID 504847
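Fluorescence polarization assay of small-molecule disruption of VDR binding to coregulator peptide SRC2-3. Compounds and controls pin-transferred, then read after 2 h incubation at ambient room temperature.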
GCN5L2 inh: GCN5L2 (KAT2A) acetyltransferase inhibition; 390,000 compounds, 0.21% hits; GCN5L2 HAT assay, ThioGlo1 CoA-SH fluorescence; Potency, µM (top dose mostly 58.9 µM), inactives show top-dose activity change, negative = inhibition, most hits filed as inhibitors
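GCN5L2 (20 nM) in 50mM HEPES pH 7.5, 0.1mM EDTA, 0.01% Tween-20 preincubated 15 min with compounds at room temperature. Reaction started with H3(1-25) 75uM, acetyl-CoA 70uM, ThioGlo1 50uM; CoA-thiol fluorescence (Ex340/Em540) read at 0 and 20 min.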
TDP1 block: blocks human tyrosyl-DNA phosphodiesterase 1; Q9NUW8; recombinant TDP1, AlphaScreen DNA substrate cleavage; Potency, µM (top dose mostly 130 µM), for inactives: at the top dose activity change, negative = inhibition, actives largely listed as inhibitors; 350,000 compounds, 0.28% hits; AID 485290; also: nearly all actives have a fitted effect of over 40% in size
Target sequence (Q9NUW8 whole entry, looked up): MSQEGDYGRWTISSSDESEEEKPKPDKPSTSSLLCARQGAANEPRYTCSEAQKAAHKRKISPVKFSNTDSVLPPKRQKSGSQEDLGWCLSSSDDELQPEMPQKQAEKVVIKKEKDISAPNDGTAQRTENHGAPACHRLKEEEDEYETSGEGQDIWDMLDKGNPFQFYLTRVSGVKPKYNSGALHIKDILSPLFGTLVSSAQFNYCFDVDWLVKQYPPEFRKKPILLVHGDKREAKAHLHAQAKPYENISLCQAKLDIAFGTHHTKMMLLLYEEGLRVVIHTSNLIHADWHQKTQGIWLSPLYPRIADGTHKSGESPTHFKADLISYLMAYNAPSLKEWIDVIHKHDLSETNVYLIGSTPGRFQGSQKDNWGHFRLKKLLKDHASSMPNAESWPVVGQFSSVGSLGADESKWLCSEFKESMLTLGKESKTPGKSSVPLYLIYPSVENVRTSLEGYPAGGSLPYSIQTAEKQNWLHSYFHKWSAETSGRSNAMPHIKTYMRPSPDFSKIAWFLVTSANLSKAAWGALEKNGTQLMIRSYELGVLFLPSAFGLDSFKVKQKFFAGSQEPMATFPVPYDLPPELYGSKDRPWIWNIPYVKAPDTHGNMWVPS
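Steps: enzyme plus compound, 15 min RT; add biotin/phosphotyrosine-FITC oligonucleotide (15 nM final), react 5 min; add donor/acceptor beads (10 ug/ml final), 10 min; read AlphaScreen. Tdp1 at 1 nM final.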
An asterisk follows results filed as active; ? = inconclusive; nt = no result shown; [ ] = remark or other dose. A selection: hits, their analogues and other compounds. The true share with any hit is near 18%. Calls follow the shape of the dose curve; as a rule, active = well fitted curve in the direction sought with a large enough effect; inconclusive = small, poorly fitted or top-dose-only effect, or another doubt; inactive = no such curve, though single readings can be large; an effect the other way counts as inactive or inconclusive. % is scaled to controls: 0 for no effect and ±100 for the full control effect; potency is read from the fitted curve at half-maximal effect.

SMILES	PLK1 PBD inh	TDP1 cell noCPT	DT40 TDP1 CPT	VDR inh	GCN5L2 inh	TDP1 block
c1csc(CN2CCC3(CCNCC3)CC2)n1	nt	9.6%	5.7%	0.1%	-1.5%	nt
CN1CCN(c2ccc(N)cc2Cl)CC1	15µM*	?	?	?	-2.0%	5.3%
Cc1cccc(N2C(=O)NC(=O)/C(=C/c3ccc([N+](=O)[O-])o3)C2=O)c1	10.6µM*	?	?	?	25.1µM*	nt
O=S(=O)(c1ccc(Cl)cc1)N1Cc2ccccc2-n2nncc2C1	-1.8%	?	?	nt	nt	nt
CCCCCNC(=O)C(c1ccncc1)n1c(=O)c(-c2cc3ccccc3[nH]2)nc2ccccc21 (stereo not given)	0.5%	?	16.4µM*	nt	nt	nt
CC1Oc2cc3c(-c4c(O)cc(O)c5c(O)c6c(cc45)OC(C)C(C)C6=O)c(O)cc(O)c3c(O)c2C(=O)C1C (stereo not given)	26.7µM*	0.116µM*	0.0164µM*	79.4µM*	25.1µM*	7.6%
CCn1c(C)[n+](CC(O)COCC2CC=CCC2)c2ccccc21 (stereo not given)	-0.7%	23.1µM*	20.6µM*	17.7%	-12.2%	5.0%
O=C(c1cc(-c2ccc(Cl)cc2)n(-c2ccc(Cl)cc2Cl)n1)N1CCOCC1	4.9%	?	?	-10.6%	-22.9%	-2.0%
COc1cc(C2c3cc(O)c(OC)cc3CC3C(=O)OCC32)ccc1O (stereo not given)	-1.3%	2.5%	17.9%	12.3%	nt	nt
COC(=O)[C@H]1C(=O)c2ccccc2O[C@@](C(=O)OC)(c2ccccc2)[C@@H]1c1ccccc1	nt	nt	nt	nt	nt	2.6%[21 µM]
O=C(NN=Cc1ccc(N(CCCl)CCCl)cc1)c1cccc([N+](=O)[O-])c1	-3.3%	?	?	-17.4%	nt	nt
CC(=NCCC1=CCCCC1)c1c(O)n(C)c(=O)n(C)c1=O	-15.4%	23.1µM*	10.3µM*	0.3%	-4.1%	1.9%
O=[N+]([O-])c1cc(I)c(O)c(I)c1	nt	?	7.8%	?	8.7%	2.1%
COc1ccc(OC)c(NP(=O)(Oc2ccc(Cl)cc2)Oc2ccc(Cl)cc2)c1	1.7%	13.2%	3.1%	-11.2%	-8.4%	2.7%
CCn1c(O)c(C=Nc2ccc(S(N)(=O)=O)cc2)c(=O)n(CC)c1=S	11.3%	?	?	-2.1%	-7.1%	5.3%
CCCC12CN3CC(CCC)(CN(C1)C3c1ccccn1)C2=O (stereo not given)	-0.3%	?	?	1.4%	-0.7%	6.8%
Cc1cc(C)nc(N2Cc3ccccc3C2=N)n1	-2.1%	23.1µM*	?	4.7%	-11.8%	2.6%
CCN1C[C@@]2(OC(=O)c3ccccc3NC(C)=O)CCC(OC)[C@@]34C5CC6C(OC)C[C@@](O)(C(CC23)[C@@H]14)C5(O)C6OC (stereo not given in full)	nt	4.4%	-2.6%	18.0%	-4.2%	-8.9%[56.1 µM]
CNC(C(=O)c1ccccc1)C(OC)c1ccc(C)cc1 (stereo not given)	-6.3%	-28.1%	-12.6%	-11.5%	0.0%	2.6%
Cc1ccc(NC(=O)Cn2c(=O)oc3cc(S(=O)(=O)N4CCCCCC4)ccc32)cc1Cl	nt	20.6µM*	11.6µM*	1.4%	-6.7%	-4.7%
CCn1nc(-c2ccccc2)nc2c(=O)n(C)c(=O)nc1-2	?	2.59µM*	1.3µM*	5.8%	?	4.9%
CCCNC(=O)c1c(N)n(Cc2ccco2)c2nc3ccccc3nc12	?	?	23.1µM*	?	-3.1%	-1.0%
CCC(c1nnnn1-c1ccc(OC)cc1)N1CCC2(CC1)C(=O)NCN2c1ccccc1 (stereo not given)	1.9%	10.3µM*	?	nt	nt	nt
Cc1ccc(Cn2cccc(C(=O)Nc3cc(C)on3)c2=O)cc1	nt	-5.4%	-23.6%	9.2%	-5.7%	5.2%
Cc1nc2cc(C(F)(F)F)ccc2n1C1CCN(Cc2nnnn2Cc2ccc3c(c2)OCO3)CC1	-16.3%	16.4µM*	29.1µM*	-3.6%	-7.8%	-10.9%
SMILES	PLK1 PBD inh	TDP1 cell noCPT	DT40 TDP1 CPT	VDR inh	GCN5L2 inh	TDP1 block
Cc1c(C=C2C(=O)NC(=O)NC2=O)c(=O)n(-c2ccccc2)n1C	?	5.8%	19.0%	4.4%	-2.3%	-6.1%
CCOc1cc(/C=C2\C(=O)NC(=O)N(CCc3ccc(F)cc3)C2=O)ccc1O	1.68µM*	-20.1%	-13.7%	?	-15.8%	nt
CSCCC(c1nnnn1C1CCCC1)N1CCC(n2c(=O)[nH]c3ccccc32)CC1 (stereo not given)	3.7%	23.1µM*	?	nt	nt	nt
O=[N+]([O-])c1cc(C(F)(F)F)c(Cl)c([N+](=O)[O-])c1Nc1ncc(C(F)(F)F)cc1Cl	nt	0.0251µM*	0.1µM*	nt	nt	nt
COc1ccc2c(c1OC)CN1CCc3cc4c(cc3[C@H]1C2)OCO4	2.3%	13µM*	14.6µM*	2.4%	-0.8%	5.6%
CCOc1ccc(CN2CCCC(C(=O)c3ccccc3OC)C2)cc1 (stereo not given)	-1.1%	?	?	7.1%	0.5%	3.6%
CC(=O)c1ccc2c(c1)C1C(Cl)C(Sc3ccccc3[N+](=O)[O-])CC1C(c1ccccc1[N+](=O)[O-])N2 (stereo not given)	-11.1%	13µM*	10.3µM*	16.2%	-11.1%	-2.8%[56.1 µM]
N#CC1=C(N)Oc2n[nH]c(-c3cccs3)c2C1c1ccsc1 (stereo not given)	26.7µM*	-12.0%	-21.1%	7.9%	-2.1%	5.5%
O=C(Oc1ccccc1)N1CCC2(CCCN(Cc3nccs3)C2)CC1	nt	?	?	?	-10.9%	nt
Cc1ccc(F)cc1NC(=O)c1ccc(Cn2nc(N3CCN(c4ccccc4)CC3)ccc2=O)o1	nt	?	?	5.5%	-1.4%	7.9%
CCN(CC)C(=O)N[C@@H]1C=C2c3cccc4[nH]cc(c34)C[C@H]2N(C)C1	nt	nt	nt	39.8µM*	?	7.3%
Cc1cccc(-n2c(-c3ccc([N+](=O)[O-])cc3)nc3ccccc3c2=O)c1	-9.6%	8.2µM*	?	-11.3%	-4.8%	-2.8%
CN1CCN(c2nc(N)c(Br)c(Cl)n2)CC1	-3.6%	-10.2%	-17.9%	-4.1%	2.8%	0.0%
CO[C@H]1[C@@H](O)C[C@H](O[C@H]2[C@@H](O)C[C@H](O[C@H]3[C@@H](O)C[C@H](O[C@H]4CC[C@@]5(C)[C@H](CC[C@@H]6[C@@H]5C[C@@H](O)[C@]5(C)[C@@H](C7=CC(=O)OC7)CC[C@]65O)C4)O[C@@H]3C)O[C@@H]2C)O[C@@H]1C	nt	0.376µM*	0.531µM*	nt	nt	nt
CCOC(=O)C1(c2ccccc2)CCN(CCC(C#N)(c2ccccc2)c2ccccc2)CC1	-0.3%	6.51µM*	13µM*	-7.9%	-10.4%	nt
CC(C)N(CC[C@@](C(N)=O)(c1ccccc1)c1ccccn1)C(C)C	nt	nt	nt	0.9%	1.9%	14.9%[21 µM]
